The text below walks through data of ChEMBL document CHEMBL4513216, “Probing the Open Global Health Chemical Diversity Library for Multistage-Active Starting Points for Next-Generation Antimalarials” (ACS Infect Dis, 2020).

Out of some 65,000 compounds screened, about 2,100 (3.2%) showed an effect of 50% or more. The median lay at about -52%. The sample holds strong results, similar compounds and a random draw of the others, so the mix is not that of the screen.

The subject of the experiment is Plasmodium falciparum. Nature of the experiment: Screen against P. falciparum Asexual Blood Stage (ABS), at 5uM. Type of experiment: functional, Dd2. Conditions: tested at 5 uM.
For `NC(=O)c1cn2cc(-c3ccccc3Cl)n(CC3CC3)c(=O)c2n1`, the INHIBITION is -27.5%. The value for `Fc1cccc(F)c1Cn1c(C2CCCNC2)cc2cccnc21` (centres undefined) was 66.1%; that for `Cc1ccc(CN2CCN(C3CSCCSC3)CC2CCO)o1` (centres undefined) was -73.5%. The value for `COCc1nc(N(C)CCSc2ccccc2)c2cnn(C)c2n1` was -14.2%; that for `CN1CCN(Cc2cn3c(n2)CN(C(=O)N2CCOCC2)CC3)CC1` was -121%; that for `CCS(=O)(=O)N1CCC2(CC1)CN(CC1CCOC1)c1ccccc12` (centres undefined) was 23.6%. The value for `CCNC(=O)CCC(=O)NC(Cc1ccccc1)c1sccc1C` (centres undefined) was -32.2%. Consider `Cc1cc(N(C)C)nc(N(C)Cc2csc(C)n2)n1`, for which the INHIBITION was found to be 51.4%. The value for `COc1ccc2c(c1)C(=O)NC1(CC2)CCN(Cc2ccncc2)C1` (centres undefined) was -28.2%; that for `Cc1ccc(-c2cn[nH]c2C2CCCN(c3ncccn3)C2)cc1` (centres undefined) was -1.86%. For the molecule `Cc1cc2n(n1)CC(CNCc1cnn(-c3ccccc3)c1)CN2` (centres undefined), the INHIBITION is given as -71.4%. The value for `O=C1CC(CNc2cncc(Cl)n2)c2ccccc2N1` (centres undefined) was 66.1%.

With `c1cnc(N2CC3(CCN(C4CCOC4)CC3)c3ccccc32)nc1` (centres undefined), the INHIBITION is reported as -101%. The value for `OC1(CNCc2cnc(N3CCOCC3)nc2)CCCCC1` was -74.5%. On to `CC(=O)NCc1nnc2n1CCN(Cc1cccs1)C2`, for which the INHIBITION is listed as -56.1%. The value for `Cn1nc2c(cc1=O)CN(CCOc1ccccc1C#N)CC2` was 0.73%; that for `Cc1cc2cc(CNC3CCN(CC(=O)N(C)C)CC3)oc2cc1C` was -159%; that for `Cc1oc(-c2ccsc2)nc1CN1CCCC(c2ccnn2C)C1` (centres undefined) was -72.5%. The value for `CCn1cnnc1C1CCN(C(=O)c2cnn(C(C)(C)C)c2)CC1` was -133%; that for `NCC(c1ccccc1)N1CCc2sccc2C1` (centres undefined) was 57.9%; that for `Cc1cc(C)n(CCN2CCC(N(C)Cc3noc(C4CC4)n3)C2)n1` (centres undefined) was -148%. For `O=C([C@H]1COC[C@H]2CN(C3CCCC3)C[C@H]21)N1CCCO1`, the INHIBITION was -99.5%. Under `CCN1CCN2CCCN(S(=O)(=O)c3cccc(F)c3)C2C1=O` (centres undefined) stands 24.6%; under `COc1ccc(CN2CCC3(CC2)CCN(c2ncccn2)CC3)cc1`, -85.1%; under `CCS(=O)(=O)N1CCCN(CCCOC)CC1`, -97.9%.

For the molecule `Cc1cccc(OCc2nnc(SCC3CCCN(C)C3)o2)c1` (centres undefined), the INHIBITION is listed as 28.5%. Under `O=C(CCO)N1CCC2(CCc3ccc(-c4ccoc4)cc32)CC1` stands -76.5%. The value for `Cc1cc(C)c2cc(CNCc3ccc(C)o3)c3nn(C)c(=O)n3c2c1` was 63.9%; that for `COc1ccc2c(c1)OCC(CNC1CCc3nc(C)nn3C1)=C2` (centres undefined) was -98%; that for `O=C(c1cc(C2CC2)on1)N1CCCC(n2cncn2)C1` (centres undefined) was -34.5%.

Take `O=C(NCc1ccccn1)[C@@H]1COC[C@H]2CN(c3ncccn3)C[C@H]21`: the INHIBITION is recorded as -20.1%. The value for `COc1ccc(-n2cc(CCO)cn2)cc1C` was -136%; that for `CCn1cc(NC(=O)CCc2ccc3c(c2)OCCCO3)cn1` was -127%. Under `CN(C)C(C(=O)N1CC(Oc2ccccc2F)C1)c1ccc(F)cc1` (centres undefined) stands 64%; under `c1cc(-c2cncnc2)cc(-c2ccn(CC3CCNC3)n2)c1` (centres undefined), 13.9%.

Take `Cc1ccc2c(c1)CCC21CCN(C(=O)CO)CC1`: the INHIBITION is reported as -19.8%. As to `CN(C)CC1(O)CCN(S(=O)(=O)c2ccc(Cl)cc2)C1` (centres undefined), the INHIBITION stood at 42.9%.

`COc1ccc(C(NCc2ccc(C#N)cc2)C2CC2)cc1` (centres undefined): the INHIBITION was 60.9%. Consider `Cc1ccc(S(=O)(=O)N2CCN(C)c3ccncc32)cc1F`, for which the INHIBITION worked out at 61.6%. The value for `COCc1ccc(C(=O)N2CCC(c3cc4nccnc4[nH]3)CC2)cc1` was -69.8%; that for `Cc1ccc(C(=O)NCc2ccnc(C3CCCOC3)n2)s1` (centres undefined) was 53.3%; that for `O=C1N(Cc2cccnc2)CCC12CCCN(c1ncccn1)C2` (centres undefined) was -123%. On to `COc1cccc(C(=O)N2CC[C@@H]3[C@H](CC2)N(C)CCS3(=O)=O)c1`, for which the INHIBITION is -72.7%. Regarding `CCc1nc(CN2CCCC(NCc3cccc(C(N)=O)c3)C2)no1` (centres undefined), the INHIBITION is -86.3%.

In the case of `Cn1cc(-c2nc(CN3CCN(CCO)CC3)cs2)cn1`, the INHIBITION is listed as -59.9%. With `COc1c(CNCc2ccc(N(C)C)nc2)c(C(C)C)nn1C`, the INHIBITION is on record as -79%. With `O=C(C1CCCC1)N1CCCC(c2cccc(-n3ccnc3)n2)C1` (centres undefined), the INHIBITION is listed as -46.4%. As to `O=C1NCc2ccccc2CC12CCCN(Cc1ccsc1)C2` (centres undefined), the INHIBITION is 64.3%. For the molecule `Cc1nc(C)n(CC2CCCN2Cc2nc3ccccc3nc2C)n1` (centres undefined), the INHIBITION is 31.2%. The value for `Cc1cccc(CN2CCC3(CC2)NC(=O)CC3c2ccccc2)n1` (centres undefined) was -3.5%; that for `O=C(CCNc1ncccn1)N1CCCC(n2cccn2)C1` (centres undefined) was -28.6%. The value for `COc1cc2c(cc1CN1C[C@@H](CN3CCOCC3)[C@@H](CO)C1)CCC2` was 21.7%.

With `C/C(NC(=O)c1ccco1)=C1/C(=O)C[C@@H]2[C@H]1C2(C)C`, the INHIBITION is -86.3%. Under `Fc1ccc(CN2CCC3(CC2)CCN(c2ncccn2)CC3)cc1` stands 55%.
